These results are taken from PubChem BioAssay (NCATS).

Where “and” joins values, the source holds several entries; their conditions need not be identical. Equal values may be shown once. Results filed as inconclusive are left out. Calls of active or inactive are those of the source. Calls follow the shape of the dose curve; as a rule, active = well fitted cell-killing curve with a large enough effect; inconclusive = small, poorly fitted or top-dose-only effect; inactive = no such curve, though single readings can be large or run the other way.
Potency is read from the fitted curve at half-maximal effect.

One assay can be described thus: qHTS of pediatric cancer cell lines to identify multiple opportunities for drug repurposing: Primary screen for SJ-GBM2 cells (AID 1347091). Particulars: SJ-GBM2 viability, CellTiter-Glo luminescence, 48 h; series mostly up to 46 µM. The gist of the method:
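Viability measured as metabolically active cells via CellTiter-Glo luminescence following 48 hours of compound exposure, 11-point dilutions in confirmatory testing. 500-1,000 cells/well plated 5 hours before dosing; controls were DMSO and 2.3 µM bortezomib.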
Background: qHTS replaces the single test concentration by a dilution series.
As for `CN(C)[C@@H](CCOc1cccc2ccccc12)c1ccccc1`, the Potency result is “inactive”.

In the case of `O=c1cc(N2CCOCC2)oc2c(-c3ccccc3)cccc12`, the Potency is 16.6 µM (active). Turning to `COC(=O)C1=C(C)NC(C)=C(C(=O)OC(C)C)C1c1cccc2nonc12` (stereo not given), the Potency entry was “inactive”.

For the molecule `CN(C)c1ccc(O)c2c1C[C@H]1C[C@H]3[C@H](N(C)C)C(=O)C(C(N)=O)=C(O)[C@@]3(O)C(=O)C1=C2O`, the Potency entry is “inactive”. Consider `Cc1cc2cc3c(C)cc(=O)oc3c(C)c2o1`, for which the Potency entry was “inactive”. Consider `C[C@@H](c1ncncc1F)[C@](O)(Cn1cncn1)c1ccc(F)cc1F`, for which the Potency entry was “inactive”. Turning to `Cc1ccc(Nc2nccc(N(C)c3ccc4c(C)n(C)nc4c3)n2)cc1S(N)(=O)=O`, the Potency was 14.8 µM (active). Take `C=C(c1ccc(C(=O)O)cc1)c1cc2c(cc1C)C(C)(C)CCC2(C)C`: the Potency was 26.6 µM (active). With `C[C@H](Cn1cnc2c(N)ncnc21)OCP(=O)(O)O`, the Potency result is “inactive”.

As to `CCCc1cc(=O)[nH]c(=S)[nH]1`, the Potency entry is “inactive”. Turning to `Nc1nc(N)c(N=O)c(OCC2CCCCC2)n1`, the Potency was 9.35 µM (active). In the case of `CC1(C)CCC(C)(C)c2cc(NC(=O)c3ccc(C(=O)O)cc3)ccc21`, the Potency entry was “inactive”. Take `Cc1cccc(CN2CCN(C(c3ccccc3)c3ccc(Cl)cc3)CC2)c1` (stereo not given): the Potency result is “inactive”.

`CS(=O)(=O)OCCCCOS(C)(=O)=O`: the Potency result was “inactive”. For `O=C(NC(Cc1cc(=O)[nH]c2ccccc12)C(=O)O)c1ccc(Cl)cc1` (stereo not given), the Potency entry was “inactive”. For `CCOC(=O)C(C)Oc1cccc2c(=O)n(CC(=O)Nc3ccc4c(c3)OCCO4)ccc12` (stereo not given), the Potency entry was “inactive”. Turning to `O=C(c1ccccc1)c1ccc2n1CCC2C(=O)O` (stereo not given), the Potency result was “inactive”.

For `Clc1ccc(C(Cn2ccnc2)OCc2c(Cl)cccc2Cl)c(Cl)c1` (stereo not given), the Potency result was “inactive”.

For the molecule `Nc1nc(Cl)nc2c1ncn2[C@H]1C[C@H](O)[C@@H](CO)O1`, the Potency is 7.43 µM (active).

As for `COC(=O)C1=C(C)NC(C)=C(C(=O)OCCCN2CCC(c3ccccc3)(c3ccccc3)CC2)C1c1cccc([N+](=O)[O-])c1` (stereo not given), the Potency entry was “inactive”. Consider `Cc1cc(O)c2c(c1)C(=O)c1cc(O)cc(O)c1C2=O`, for which the Potency entry was “inactive”.

Consider `c1ccc2[nH]c(-c3cscn3)nc2c1`, for which the Potency entry is “inactive”. On the same count and under the same terms, as for `COC1=C(OC)C(=O)C(CCCCCCCCCCO)=C(C)C1=O`, the entry is “inactive”; as for `O=c1ccc2ccc(O)c(O)c2o1`, “inactive”; as for `CN(C)CCCC1(c2ccc(F)cc2)OCc2cc(C#N)ccc21` (stereo not given), “inactive”.

Another assay is described as follows: qHTS of pediatric cancer cell lines to identify multiple opportunities for drug repurposing: Primary screen for A673 cells (AID 1347092). Also: nearly all actives have a fitted effect of over 45% in size. Particulars: A673 Ewing sarcoma viability, CellTiter-Glo ATP luminescence, 48 h; series mostly up to 46 µM. Summed up: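 48 h compound exposure, A673, 500-1,000 cells/well, 37 degrees C/5% CO2. MIPE: 11-point, 0.78 nM-46 µM; NPC: 8-point, 0.59 nM-46 µM (final). Readout CellTiter-Glo luminescence after 15 min RT.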
For `CN(C)[C@@H](CCOc1cccc2ccccc12)c1ccccc1`, the Potency result was “inactive”.

Take `Nc1nc(OCc2ccccc2)c2[nH]cnc2n1`: the Potency is 18.7 µM (active). For `Cc1ccc(Nc2nccc(N(C)c3ccc4c(C)n(C)nc4c3)n2)cc1S(N)(=O)=O`, the Potency entry is “inactive”. Still for that read-out and setting: the same measure for `C=C(c1ccc(C(=O)O)cc1)c1cc2c(cc1C)C(C)(C)CCC2(C)C`: “inactive”; for `C[C@H](Cn1cnc2c(N)ncnc21)OCP(=O)(O)O`: “inactive”; for `Oc1ccc2ccccc2c1SSc1c(O)ccc2ccccc12`: 18.7 µM (active). For the molecule `Nc1nc(N)c(N=O)c(OCC2CCCCC2)n1`, the Potency was 7.43 µM (active). Turning to `Cc1cccc(CN2CCN(C(c3ccccc3)c3ccc(Cl)cc3)CC2)c1` (stereo not given), the Potency is 18.7 µM (active).

For the molecule `Cc1cc(Cl)ccc1OCCCC(=O)NO`, the Potency is 2.96 µM (active). On the same count and under the same terms, the same measure for `CS(=O)(=O)OCCCCOS(C)(=O)=O`: “inactive”; for `O=C(NC(Cc1cc(=O)[nH]c2ccccc12)C(=O)O)c1ccc(Cl)cc1` (stereo not given): “inactive”; for `CCOC(=O)C(C)Oc1cccc2c(=O)n(CC(=O)Nc3ccc4c(c3)OCCO4)ccc12` (stereo not given): 7.43 µM (active). In the case of `Clc1ccc(C(Cn2ccnc2)OCc2c(Cl)cccc2Cl)c(Cl)c1` (stereo not given), the Potency was 21.1 µM (active) and 18.7 µM (active). For `Nc1nc(Cl)nc2c1ncn2[C@H]1C[C@H](O)[C@@H](CO)O1`, the Potency is 2.96 µM (active). As to `Cc1cc(O)c2c(c1)C(=O)c1cc(O)cc(O)c1C2=O`, the Potency entry was “inactive”.

As to `c1ccc2[nH]c(-c3cscn3)nc2c1`, the Potency entry is “inactive”. On to `COC1=C(OC)C(=O)C(CCCCCCCCCCO)=C(C)C1=O`, for which the Potency was 26.6 µM (active) and 23.5 µM (active). For `Cc1cc(C2CCCCC2)n(O)c(=O)c1`, the Potency was 2.96 µM (active).

Turning to `CC(=O)O[C@H]1C(=O)[C@@]2(C)C([C@H](OC(=O)c3ccccc3)[C@]3(O)C[C@H](OC(=O)[C@H](O)[C@@H](NC(=O)c4ccccc4)c4ccccc4)C(C)=C1C3(C)C)[C@]1(OC(C)=O)CO[C@@H]1C[C@@H]2O` (stereo not given in full), the Potency was 0.001 µM (active). In the case of `O=c1ccc2ccc(O)c(O)c2o1`, the Potency was 5.9 µM (active). `COc1cc(C(C)=O)ccc1OCCCN1CCC(c2noc3cc(F)ccc23)CC1`: the Potency result was “inactive”. Regarding `CN(C)CCCC1(c2ccc(F)cc2)OCc2cc(C#N)ccc21` (stereo not given), the Potency was 29.6 µM (active). For `OC(CN1CCN(c2cccc(Cl)c2)CC1)C(c1ccccc1)c1ccccc1` (stereo not given), the Potency was 18.7 µM (active).

A short description of another assay: qHTS of pediatric cancer cell lines to identify multiple opportunities for drug repurposing: Primary screen for SK-N-MC cells (AID 1347093). Particulars: SK-N-MC viability, CellTiter-Glo luminescence, 48 h; series mostly up to 46 µM. The gist of the method: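 Metabolically active cells were quantified by ATP-dependent luminescence (CellTiter-Glo, 15 min at room temperature) following 48 h treatment. Cells had been plated at 500-1,000 per well and settled for 5 h beforehand.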
For the molecule `CN(C)[C@@H](CCOc1cccc2ccccc12)c1ccccc1`, the Potency was 23.5 µM (active). With `O=c1cc(N2CCOCC2)oc2c(-c3ccccc3)cccc12`, the Potency was 9.35 µM (active). Regarding `CC(C)c1nc(CN(C)C(=O)N[C@H](C(=O)N[C@@H](Cc2ccccc2)C[C@H](O)[C@H](Cc2ccccc2)NC(=O)OCc2cncs2)C(C)C)cs1`, the Potency is 10.5 µM (active). Consider `CC(=O)N1CCN(c2ccc(OC[C@H]3CO[C@](Cn4ccnc4)(c4ccc(Cl)cc4Cl)O3)cc2)CC1`, for which the Potency was 23.5 µM (active). `COC(=O)C1=C(C)NC(C)=C(C(=O)OC(C)C)C1c1cccc2nonc12` (stereo not given): the Potency was 2.64 µM (active).

In the case of `Cc1ccc(Nc2nccc(N(C)c3ccc4c(C)n(C)nc4c3)n2)cc1S(N)(=O)=O`, the Potency is 8.41 µM (active) and 16.6 µM (active). Turning to `C=C(c1ccc(C(=O)O)cc1)c1cc2c(cc1C)C(C)(C)CCC2(C)C`, the Potency was 2.11 µM (active). Still for that read-out and setting: as for `Nc1nc(N)c(N=O)c(OCC2CCCCC2)n1`, the figure is 3.32 µM (active). With `CCN(CC)CCOc1ccc(Cc2ccccc2)cc1`, the Potency result is “inactive”. For the molecule `CC1(C)CCC(C)(C)c2cc(NC(=O)c3ccc(C(=O)O)cc3)ccc21`, the Potency is 1.87 µM (active). Still for that read-out and setting: the same measure for `Cc1cccc(CN2CCN(C(c3ccccc3)c3ccc(Cl)cc3)CC2)c1` (stereo not given): 11.9 µM (active) and 18.7 µM (active); for `Cc1cc(Cl)ccc1OCCCC(=O)NO`: 2.09 µM (active). `Nc1nc(Cl)nc2c1ncn2[C@H]1C[C@H](O)[C@@H](CO)O1`: the Potency is 18.7 µM (active). Regarding `COC(=O)C1=C(C)NC(C)=C(C(=O)OCCCN2CCC(c3ccccc3)(c3ccccc3)CC2)C1c1cccc([N+](=O)[O-])c1` (stereo not given), the Potency is 23.7 µM (active). On to `O=C(CCc1ccc(O)cc1)c1c(O)cc(O)cc1O`, for which the Potency is 0.118 µM (active). `COC1=C(OC)C(=O)C(CCCCCCCCCCO)=C(C)C1=O`: the Potency result is “inactive”. Consider `Cc1cc(C2CCCCC2)n(O)c(=O)c1`, for which the Potency is 750 nM (active) and 1.18 µM (active).

For `CC(=O)O[C@H]1C(=O)[C@@]2(C)C([C@H](OC(=O)c3ccccc3)[C@]3(O)C[C@H](OC(=O)[C@H](O)[C@@H](NC(=O)c4ccccc4)c4ccccc4)C(C)=C1C3(C)C)[C@]1(OC(C)=O)CO[C@@H]1C[C@@H]2O` (stereo not given in full), the Potency was 0.001 µM (active). As to `COc1cc(C(C)=O)ccc1OCCCN1CCC(c2noc3cc(F)ccc23)CC1`, the Potency result was “inactive”. On the same count and under the same terms, as for `CN(C)CCCC1(c2ccc(F)cc2)OCc2cc(C#N)ccc21` (stereo not given), the figure is 11.8 µM (active); as for `OC(CN1CCN(c2cccc(Cl)c2)CC1)C(c1ccccc1)c1ccccc1` (stereo not given), 10.5 µM (active). The same measure, in the same setting: the same measure for `C[C@H](Cc1ccc(O)c(O)c1)[C@@H](C)Cc1ccc(O)c(O)c1`: 11.8 µM (active).
